# Laboratory results published in PMC7862700, “An all-to-all approach to the identification of sequence-specific readers for epigenetic DNA modifications on cytosine”.
# Assays:
# Assay in all cases: DAPPL (digital affinity profiling via proximity ligation, sequencing); 10 mM Tris-HCl pH 7.5, 50 mM NaCl, 1 mM DTT, 4% glycerol, room temperature, 30 min; GST-TFs on glutathione beads, 16-mer random dsDNA library, 0.1% formaldehyde crosslink after washing; high values mean tight binding
# FLI1 = molecular target: T1, FLI1 (Homo sapiens, UniProt Q01543 1-452); settings: protein: recombinant; tags: N-terminal GST; dsDNA, one strand shown
# T1 sequence: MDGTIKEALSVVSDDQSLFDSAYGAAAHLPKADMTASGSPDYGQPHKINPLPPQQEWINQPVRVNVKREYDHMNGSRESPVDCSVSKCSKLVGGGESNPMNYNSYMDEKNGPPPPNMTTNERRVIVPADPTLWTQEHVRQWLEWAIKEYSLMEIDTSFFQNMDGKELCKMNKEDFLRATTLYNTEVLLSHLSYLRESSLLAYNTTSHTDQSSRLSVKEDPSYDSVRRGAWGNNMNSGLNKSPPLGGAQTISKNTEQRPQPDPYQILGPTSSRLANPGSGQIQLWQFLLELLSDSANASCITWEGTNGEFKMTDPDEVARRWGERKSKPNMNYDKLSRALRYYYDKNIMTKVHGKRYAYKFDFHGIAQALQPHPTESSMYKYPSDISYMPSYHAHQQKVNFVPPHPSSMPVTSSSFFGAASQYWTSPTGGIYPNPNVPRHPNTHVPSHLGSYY
# In short: (§1)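 Binding signal is each hexamer's read frequency for a factor divided by its frequency in the tag-only sample. The factors were GST-fused human transcription factors from yeast, captured on glutathione beads, DNA-barcoded and pooled with that sample. Pools were incubated with 200 nmole of a random double-stranded 16-mer DNA library in Tris/NaCl/DTT/glycerol buffer at room temperature for 30 min, then washed, crosslinked with 0.1% formaldehyde, proximity-ligated with BsaI/T4 ligase (1 h, 37 °C), PCR-amplified and sequenced on an Illumina NextSeq500.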
# ELK1 = molecular target: T2, ELK1 (Homo sapiens, UniProt P19419 1-428); settings: protein: recombinant; tags: N-terminal GST; dsDNA, one strand shown
# T2 sequence: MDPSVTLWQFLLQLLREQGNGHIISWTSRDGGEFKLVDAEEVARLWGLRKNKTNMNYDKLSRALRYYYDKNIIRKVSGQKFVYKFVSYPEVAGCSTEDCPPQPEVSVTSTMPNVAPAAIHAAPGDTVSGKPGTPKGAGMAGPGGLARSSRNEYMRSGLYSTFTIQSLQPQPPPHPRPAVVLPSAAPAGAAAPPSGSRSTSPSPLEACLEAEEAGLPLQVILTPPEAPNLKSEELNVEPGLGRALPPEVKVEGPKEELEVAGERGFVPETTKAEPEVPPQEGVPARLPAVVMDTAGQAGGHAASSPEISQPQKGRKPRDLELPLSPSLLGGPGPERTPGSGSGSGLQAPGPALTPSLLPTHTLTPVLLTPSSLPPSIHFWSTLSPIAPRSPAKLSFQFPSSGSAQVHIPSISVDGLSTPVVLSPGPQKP
# In short: as §1
# GABPA = molecular target: T3, GABPA (Homo sapiens, UniProt Q06546 1-454); settings: protein: recombinant; tags: N-terminal GST; dsDNA, one strand shown
# T3 sequence: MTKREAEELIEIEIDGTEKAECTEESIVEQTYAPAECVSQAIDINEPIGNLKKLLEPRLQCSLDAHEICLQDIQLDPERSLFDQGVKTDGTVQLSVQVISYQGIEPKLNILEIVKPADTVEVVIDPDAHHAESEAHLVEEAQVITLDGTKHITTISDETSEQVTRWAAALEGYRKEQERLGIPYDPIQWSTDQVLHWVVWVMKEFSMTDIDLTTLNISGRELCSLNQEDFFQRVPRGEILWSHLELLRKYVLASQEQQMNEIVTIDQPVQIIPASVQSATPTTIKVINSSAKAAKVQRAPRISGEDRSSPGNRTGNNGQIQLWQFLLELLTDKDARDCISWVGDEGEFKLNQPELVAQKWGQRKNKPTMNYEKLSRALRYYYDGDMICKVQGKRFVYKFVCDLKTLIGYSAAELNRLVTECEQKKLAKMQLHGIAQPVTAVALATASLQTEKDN
# In short: as §1
# ERG = molecular target: T4, ERG (Homo sapiens, UniProt P11308 1-479); settings: protein: recombinant; tags: N-terminal GST; dsDNA, one strand shown
# T4 sequence: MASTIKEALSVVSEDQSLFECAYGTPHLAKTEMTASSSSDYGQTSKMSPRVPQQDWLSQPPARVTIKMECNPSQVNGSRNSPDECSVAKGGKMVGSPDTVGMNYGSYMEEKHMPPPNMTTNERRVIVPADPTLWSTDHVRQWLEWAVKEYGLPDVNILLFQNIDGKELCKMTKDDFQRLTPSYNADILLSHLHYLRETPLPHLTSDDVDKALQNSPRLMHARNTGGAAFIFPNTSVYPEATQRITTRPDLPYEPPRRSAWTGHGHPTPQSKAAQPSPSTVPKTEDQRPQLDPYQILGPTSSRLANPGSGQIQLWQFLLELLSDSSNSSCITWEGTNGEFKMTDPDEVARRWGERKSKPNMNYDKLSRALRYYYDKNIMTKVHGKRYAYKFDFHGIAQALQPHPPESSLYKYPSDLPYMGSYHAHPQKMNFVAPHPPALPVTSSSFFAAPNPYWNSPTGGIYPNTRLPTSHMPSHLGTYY
# In short: as §1
# ELF1 = ELF1 (Homo sapiens, UniProt P32519 1-619); settings: protein: recombinant; tags: N-terminal GST; dsDNA, one strand shown
# In short: as §1
# EHF = molecular target: T5, EHF (Homo sapiens, UniProt Q9NZC4 1-300); settings: protein: recombinant; tags: N-terminal GST; dsDNA, one strand shown
# T5 sequence: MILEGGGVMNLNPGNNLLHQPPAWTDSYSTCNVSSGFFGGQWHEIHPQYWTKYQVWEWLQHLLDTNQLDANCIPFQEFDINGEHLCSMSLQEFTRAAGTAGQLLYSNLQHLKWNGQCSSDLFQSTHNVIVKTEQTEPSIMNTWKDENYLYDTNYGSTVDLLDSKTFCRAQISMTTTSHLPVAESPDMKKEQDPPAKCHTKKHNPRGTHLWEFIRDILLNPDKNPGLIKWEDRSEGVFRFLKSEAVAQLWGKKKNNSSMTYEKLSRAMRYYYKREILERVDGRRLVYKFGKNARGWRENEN
# In short: as §1
# SPI1 = SPI1 (Homo sapiens, UniProt P17947 1-270); settings: protein: recombinant; tags: N-terminal GST; dsDNA, one strand shown
# In short: as §1
# SPIB = SPIB (Homo sapiens, UniProt Q01892 1-262); settings: protein: recombinant; tags: N-terminal GST; dsDNA, one strand shown
# In short: as §1
# ELK3 = molecular target: T6, ELK3 (Homo sapiens, UniProt P41970 1-407); settings: protein: recombinant; tags: N-terminal GST; dsDNA, one strand shown
# T6 sequence: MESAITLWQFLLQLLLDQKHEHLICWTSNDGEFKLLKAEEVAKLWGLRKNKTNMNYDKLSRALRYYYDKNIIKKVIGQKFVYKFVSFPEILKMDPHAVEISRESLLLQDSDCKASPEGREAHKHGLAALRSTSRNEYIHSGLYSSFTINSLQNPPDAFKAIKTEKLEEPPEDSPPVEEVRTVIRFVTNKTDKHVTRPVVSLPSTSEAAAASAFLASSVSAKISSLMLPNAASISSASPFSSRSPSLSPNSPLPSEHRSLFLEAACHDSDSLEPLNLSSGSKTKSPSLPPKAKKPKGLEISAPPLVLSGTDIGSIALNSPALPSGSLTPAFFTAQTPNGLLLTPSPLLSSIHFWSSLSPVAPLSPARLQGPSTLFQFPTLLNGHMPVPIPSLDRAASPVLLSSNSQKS
# In short: as §1
# FEV = molecular target: T7, FEV (Homo sapiens, UniProt Q99581 1-238); settings: protein: recombinant; tags: N-terminal GST; dsDNA, one strand shown
# T7 sequence: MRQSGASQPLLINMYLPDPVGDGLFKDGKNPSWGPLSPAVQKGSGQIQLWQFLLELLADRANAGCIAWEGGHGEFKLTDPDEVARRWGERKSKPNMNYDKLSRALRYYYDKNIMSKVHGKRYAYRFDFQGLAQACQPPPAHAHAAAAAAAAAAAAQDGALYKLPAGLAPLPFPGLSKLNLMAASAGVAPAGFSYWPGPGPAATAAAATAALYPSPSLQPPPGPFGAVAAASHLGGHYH
# In short: as §1
# ETV5 = ETV5 (Homo sapiens, UniProt P41161 1-510); settings: protein: recombinant; tags: N-terminal GST; dsDNA, one strand shown
# In short: as §1
# HSF1 = HSF1 (Homo sapiens, UniProt Q00613 1-529); settings: protein: recombinant; tags: N-terminal GST; chain copies: 3; dsDNA, one strand shown
# In short: as §1
# SPIC = molecular target: T8, SPIC (Homo sapiens, UniProt Q8N5J4 1-248); settings: protein: recombinant; tags: N-terminal GST; dsDNA, one strand shown
# T8 sequence: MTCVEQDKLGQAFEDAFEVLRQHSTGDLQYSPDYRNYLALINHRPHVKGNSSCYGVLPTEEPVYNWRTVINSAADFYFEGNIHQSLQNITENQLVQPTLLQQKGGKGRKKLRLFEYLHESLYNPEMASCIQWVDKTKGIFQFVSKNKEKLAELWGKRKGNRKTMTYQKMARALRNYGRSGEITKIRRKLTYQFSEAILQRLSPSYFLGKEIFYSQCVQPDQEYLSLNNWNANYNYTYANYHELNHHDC
# In short: as §1
# ELF4 = ELF4 (Homo sapiens, UniProt Q99607 1-663); settings: protein: recombinant; tags: N-terminal GST; dsDNA, one strand shown
# In short: as §1
# ELK4 = molecular target: T9, ELK4 (Homo sapiens, UniProt P28324-2 1-405); settings: protein: recombinant; tags: N-terminal GST; dsDNA, one strand shown
# T9 sequence: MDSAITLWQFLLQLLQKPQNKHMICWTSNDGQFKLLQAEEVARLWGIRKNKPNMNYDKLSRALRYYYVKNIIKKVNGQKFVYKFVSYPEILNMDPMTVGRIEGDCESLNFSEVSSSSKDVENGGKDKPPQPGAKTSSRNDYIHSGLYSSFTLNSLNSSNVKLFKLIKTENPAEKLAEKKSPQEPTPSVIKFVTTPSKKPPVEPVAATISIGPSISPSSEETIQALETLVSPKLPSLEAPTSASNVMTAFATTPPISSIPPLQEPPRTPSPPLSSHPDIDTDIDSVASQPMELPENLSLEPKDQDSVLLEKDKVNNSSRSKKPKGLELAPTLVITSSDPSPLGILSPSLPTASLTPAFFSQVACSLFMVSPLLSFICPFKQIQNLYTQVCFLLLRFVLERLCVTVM
# In short: as §1
# ETV2 = molecular target: T10, ETV2 (Homo sapiens, UniProt O00321 1-342); settings: protein: recombinant; tags: N-terminal GST; dsDNA, one strand shown
# T10 sequence: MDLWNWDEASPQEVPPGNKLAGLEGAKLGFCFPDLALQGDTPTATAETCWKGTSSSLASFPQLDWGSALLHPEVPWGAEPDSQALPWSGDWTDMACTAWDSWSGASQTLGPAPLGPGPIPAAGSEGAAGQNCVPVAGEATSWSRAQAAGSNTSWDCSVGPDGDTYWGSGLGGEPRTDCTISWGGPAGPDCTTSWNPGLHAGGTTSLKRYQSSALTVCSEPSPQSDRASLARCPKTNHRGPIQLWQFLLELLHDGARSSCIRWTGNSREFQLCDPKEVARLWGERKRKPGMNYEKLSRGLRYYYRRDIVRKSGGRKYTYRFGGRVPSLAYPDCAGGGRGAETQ
# In short: as §1
# ELF3 = molecular target: T11, ELF3 (Homo sapiens, UniProt P78545 1-371); settings: protein: recombinant; tags: N-terminal GST; dsDNA, one strand shown
# T11 sequence: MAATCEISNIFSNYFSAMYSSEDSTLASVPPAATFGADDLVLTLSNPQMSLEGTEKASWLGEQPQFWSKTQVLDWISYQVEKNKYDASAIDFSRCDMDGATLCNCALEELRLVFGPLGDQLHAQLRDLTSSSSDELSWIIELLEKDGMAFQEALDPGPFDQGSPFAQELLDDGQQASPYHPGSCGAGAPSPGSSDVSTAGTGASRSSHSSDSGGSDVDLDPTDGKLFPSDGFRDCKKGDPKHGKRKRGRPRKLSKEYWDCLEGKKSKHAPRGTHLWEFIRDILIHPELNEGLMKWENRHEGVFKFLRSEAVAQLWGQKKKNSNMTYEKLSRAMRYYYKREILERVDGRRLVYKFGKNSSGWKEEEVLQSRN
# In short: as §1
# CRX = CRX (Homo sapiens, UniProt O43186 1-299); settings: protein: recombinant; tags: N-terminal GST; dsDNA, one strand shown
# In short: as §1
# ETV1 = ETV1 (Homo sapiens, UniProt P50549 1-477); settings: protein: recombinant; tags: N-terminal GST; dsDNA, one strand shown
# In short: as §1
# Chain of ELF4 (Q99607 whole entry): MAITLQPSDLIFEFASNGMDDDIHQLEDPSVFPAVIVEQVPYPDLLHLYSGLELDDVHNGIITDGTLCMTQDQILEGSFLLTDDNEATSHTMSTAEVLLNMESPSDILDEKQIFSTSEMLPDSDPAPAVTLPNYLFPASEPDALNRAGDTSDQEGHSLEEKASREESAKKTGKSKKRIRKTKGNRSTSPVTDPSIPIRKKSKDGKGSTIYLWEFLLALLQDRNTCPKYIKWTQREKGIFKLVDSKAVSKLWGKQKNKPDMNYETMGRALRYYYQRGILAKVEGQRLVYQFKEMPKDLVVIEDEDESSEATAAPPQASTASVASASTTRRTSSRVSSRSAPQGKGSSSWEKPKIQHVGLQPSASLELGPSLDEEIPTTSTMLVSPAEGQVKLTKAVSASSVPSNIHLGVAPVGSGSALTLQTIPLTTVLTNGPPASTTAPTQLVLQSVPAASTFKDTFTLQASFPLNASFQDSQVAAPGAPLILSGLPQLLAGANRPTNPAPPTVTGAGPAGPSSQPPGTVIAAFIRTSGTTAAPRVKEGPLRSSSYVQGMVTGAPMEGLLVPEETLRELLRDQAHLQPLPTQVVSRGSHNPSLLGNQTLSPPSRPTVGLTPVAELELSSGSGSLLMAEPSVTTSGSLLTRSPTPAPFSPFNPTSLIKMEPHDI
# Chain of ELF1 (P32519 whole entry): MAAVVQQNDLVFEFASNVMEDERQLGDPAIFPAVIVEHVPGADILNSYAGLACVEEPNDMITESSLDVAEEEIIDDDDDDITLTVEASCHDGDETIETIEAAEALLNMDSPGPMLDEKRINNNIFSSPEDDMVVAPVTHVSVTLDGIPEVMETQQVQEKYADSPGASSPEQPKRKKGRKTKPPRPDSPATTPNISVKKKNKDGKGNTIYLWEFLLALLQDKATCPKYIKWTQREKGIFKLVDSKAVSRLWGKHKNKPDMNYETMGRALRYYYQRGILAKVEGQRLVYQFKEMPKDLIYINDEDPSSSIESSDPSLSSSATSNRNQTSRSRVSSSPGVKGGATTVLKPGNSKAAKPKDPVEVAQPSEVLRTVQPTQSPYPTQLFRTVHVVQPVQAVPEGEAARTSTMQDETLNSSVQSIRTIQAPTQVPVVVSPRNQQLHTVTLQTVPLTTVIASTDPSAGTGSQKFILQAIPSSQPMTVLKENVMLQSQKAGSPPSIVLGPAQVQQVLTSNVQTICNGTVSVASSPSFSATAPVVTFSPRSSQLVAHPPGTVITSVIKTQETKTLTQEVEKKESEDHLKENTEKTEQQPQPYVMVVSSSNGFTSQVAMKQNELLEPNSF
# Chain of SPIB (Q01892 whole entry): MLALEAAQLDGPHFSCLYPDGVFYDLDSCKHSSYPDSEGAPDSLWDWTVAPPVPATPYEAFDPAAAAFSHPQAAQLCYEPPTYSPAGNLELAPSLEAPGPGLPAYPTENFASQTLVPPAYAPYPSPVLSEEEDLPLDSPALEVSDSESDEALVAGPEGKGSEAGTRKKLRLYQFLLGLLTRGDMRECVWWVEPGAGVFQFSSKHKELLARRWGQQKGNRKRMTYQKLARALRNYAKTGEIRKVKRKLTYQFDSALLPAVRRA
# Chain of ETV5 (P41161 whole entry): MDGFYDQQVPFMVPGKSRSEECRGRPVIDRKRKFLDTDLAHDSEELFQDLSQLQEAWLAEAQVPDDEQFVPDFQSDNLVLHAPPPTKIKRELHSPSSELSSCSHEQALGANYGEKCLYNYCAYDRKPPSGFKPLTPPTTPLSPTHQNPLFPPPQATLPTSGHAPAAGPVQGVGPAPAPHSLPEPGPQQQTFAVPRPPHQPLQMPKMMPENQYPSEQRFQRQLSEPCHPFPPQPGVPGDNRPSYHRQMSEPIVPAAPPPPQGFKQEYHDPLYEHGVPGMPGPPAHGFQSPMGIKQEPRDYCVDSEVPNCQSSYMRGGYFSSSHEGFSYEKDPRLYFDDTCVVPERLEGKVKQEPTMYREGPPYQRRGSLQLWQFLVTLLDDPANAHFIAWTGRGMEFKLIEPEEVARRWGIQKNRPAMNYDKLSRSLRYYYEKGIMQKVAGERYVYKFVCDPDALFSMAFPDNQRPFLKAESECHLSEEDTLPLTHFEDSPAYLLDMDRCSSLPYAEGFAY
# Chain of ETV1 (P50549 whole entry): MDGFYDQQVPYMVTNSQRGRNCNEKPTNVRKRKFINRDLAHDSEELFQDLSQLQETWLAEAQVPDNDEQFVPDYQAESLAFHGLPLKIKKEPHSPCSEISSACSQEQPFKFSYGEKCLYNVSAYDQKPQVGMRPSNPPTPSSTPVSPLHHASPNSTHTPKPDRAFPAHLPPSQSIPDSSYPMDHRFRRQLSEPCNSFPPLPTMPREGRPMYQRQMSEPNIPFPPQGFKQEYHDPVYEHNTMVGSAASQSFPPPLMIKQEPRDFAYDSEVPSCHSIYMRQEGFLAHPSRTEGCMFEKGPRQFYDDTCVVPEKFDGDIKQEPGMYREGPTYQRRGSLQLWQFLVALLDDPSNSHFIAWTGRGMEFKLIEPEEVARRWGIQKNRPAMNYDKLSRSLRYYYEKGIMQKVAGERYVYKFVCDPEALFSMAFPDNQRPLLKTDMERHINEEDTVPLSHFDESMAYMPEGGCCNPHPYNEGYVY
# Chain of CRX (O43186 whole entry): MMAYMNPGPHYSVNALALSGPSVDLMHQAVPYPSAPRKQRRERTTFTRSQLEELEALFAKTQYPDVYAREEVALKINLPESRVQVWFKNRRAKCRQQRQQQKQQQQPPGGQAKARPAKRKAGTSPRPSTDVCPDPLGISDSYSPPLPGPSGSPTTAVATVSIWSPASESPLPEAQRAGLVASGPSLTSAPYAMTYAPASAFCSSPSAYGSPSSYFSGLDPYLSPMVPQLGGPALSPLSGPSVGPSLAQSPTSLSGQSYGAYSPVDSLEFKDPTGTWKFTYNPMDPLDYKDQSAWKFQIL
# Chain of HSF1 (Q00613 whole entry): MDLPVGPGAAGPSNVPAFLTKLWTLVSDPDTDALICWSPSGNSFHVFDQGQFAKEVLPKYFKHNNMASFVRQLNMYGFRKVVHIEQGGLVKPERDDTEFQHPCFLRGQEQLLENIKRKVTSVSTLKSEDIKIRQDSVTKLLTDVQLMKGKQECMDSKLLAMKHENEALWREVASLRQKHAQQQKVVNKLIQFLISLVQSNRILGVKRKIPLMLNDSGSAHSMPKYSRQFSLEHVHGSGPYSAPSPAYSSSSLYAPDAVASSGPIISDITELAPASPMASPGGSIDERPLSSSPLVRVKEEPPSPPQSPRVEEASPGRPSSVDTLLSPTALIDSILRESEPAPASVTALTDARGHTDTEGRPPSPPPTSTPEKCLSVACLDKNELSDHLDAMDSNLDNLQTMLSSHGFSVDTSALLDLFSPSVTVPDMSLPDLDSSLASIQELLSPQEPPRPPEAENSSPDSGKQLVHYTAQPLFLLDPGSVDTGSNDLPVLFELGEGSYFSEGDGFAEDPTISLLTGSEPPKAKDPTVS
sequence,measurement,setting,value
TTCGCA,binding signal,FLI1,"1.23 fold enrichment (6-mer frequency, TF over GST control)"
same,binding signal,ELK1,"1.36 fold enrichment (6-mer frequency, TF over GST control)"
same,binding signal,GABPA,"1.33 fold enrichment (6-mer frequency, TF over GST control)"
same,binding signal,ERG,"1.29 fold enrichment (6-mer frequency, TF over GST control)"
same,binding signal,ELF1,"1.27 fold enrichment (6-mer frequency, TF over GST control)"
same,binding signal,EHF,"1.34 fold enrichment (6-mer frequency, TF over GST control)"
same,binding signal,SPI1,"1.32 fold enrichment (6-mer frequency, TF over GST control)"
same,binding signal,SPIB,"1.46 fold enrichment (6-mer frequency, TF over GST control)"
same,binding signal,ELK3,"1.25 fold enrichment (6-mer frequency, TF over GST control)"
same,binding signal,FEV,"1.4 fold enrichment (6-mer frequency, TF over GST control)"
same,binding signal,ETV5,"1.15 fold enrichment (6-mer frequency, TF over GST control)"
same,binding signal,HSF1,"1.31 fold enrichment (6-mer frequency, TF over GST control)"
same,binding signal,SPIC,"1.32 fold enrichment (6-mer frequency, TF over GST control)"
same,binding signal,ELF4,"1.26 fold enrichment (6-mer frequency, TF over GST control)"
same,binding signal,ELK4,"1.2 fold enrichment (6-mer frequency, TF over GST control)"
same,binding signal,ETV2,"1.34 fold enrichment (6-mer frequency, TF over GST control)"
same,binding signal,ELF3,"1.11 fold enrichment (6-mer frequency, TF over GST control)"
same,binding signal,CRX,"1.28 fold enrichment (6-mer frequency, TF over GST control)"
same,binding signal,ETV1,"1.32 fold enrichment (6-mer frequency, TF over GST control)"
